In PubChem BioAssay (NCI) one finds growth inhibition data, which are given here for 40 molecules.

This is part of a sample that, as a whole, favours compounds with a hit. Of some 79,000 tested, about 15% had one in any assay. Active and inactive are the calls of the source. No stated cut-off is given here; in the data, active means growth inhibition above about 70%; inactive means the rest.

This assay is described as follows: NCI Yeast Anticancer Drug Screen. Data for the mec2-1 strain (AID 157). Particulars: S. cerevisiae mec2-1 strain, at 50.0 µM, active compounds read high. The protocol: Growth inhibition of yeast strains with defined genetic alterations is measured as a screen for potential anti-cancer activity. Selected strains with alterations in DNA damage repair or cell cycle control were exposed to compounds and growth inhibition was measured relative to vehicle treated controls. The strain used in this assay is mec2-1
As to `NC(C1SCCS1)C(O)C(O)C(O)CO` (stereo not given), the growth inhibition is -27.6% (inactive).
Regarding `Cc1cc2c(C(C)C)c(O)c(O)c(C=Nc3cccc(O)c3)c2c(O)c1-c1c(C)cc2c(C(C)C)c(O)c(O)c(C=Nc3cccc(O)c3)c2c1O`, the growth inhibition was 26% (inactive).
With `COC(=O)c1ccc(SCCC(=O)CNc2nc(N)nc(N)c2[N+](=O)[O-])cc1`, the growth inhibition was -13.3% (inactive).
As for `CN(C)C=Nc1cc2c(cc1Br)-c1ccccc1C2=O`, the figure is 10.3% (inactive); as for `COc1cccc(C2c3cc4c(cc3OC(N3CCCCC3)C2C)OCO4)c1OC` (stereo not given), 30.8% (inactive); as for `CCC1=NO[C@@H](C(=O)OCc2ccccc2)[C@H]1C`, 5.25% (inactive).
Consider `CCOC(=O)NC1CCc2ccccc2C1` (stereo not given), for which the growth inhibition was 0.3% (inactive).
For the molecule `CC1CCC2C(C)C3C(CC4C5CC=C6CC(O)CCC6(C)C5CCC43COC(=O)c3ccccc3)N2C1` (stereo not given), the growth inhibition is 16.8% (inactive).
Regarding `Cn1c2ccccc2c(=O)c2cc(NC(=O)CCCCCCCC(=O)Nc3ccc4c(c3)c(=O)c3ccccc3n4C)ccc21`, the growth inhibition was -12.8% (inactive).
For `CN1C/C(=C/c2ccc(N(C)C)cc2)C(=O)/C(=C/c2ccc(N(C)C)cc2)C1`, the growth inhibition was -6.9% (inactive).
On to `NS(=O)(=O)c1nc(S(=O)(=O)O)c2[nH]cnc2n1`, for which the growth inhibition was -0.35% (inactive).
In the case of `CCOc1ccccc1C=C1c2ccccc2C(=O)c2ccccc21`, the growth inhibition is -7.6% (inactive).
As for `O=C(O)CCC1CCCO1` (stereo not given), the figure is -9.35% (inactive); as for `OC1(c2ccccc2)CCN(C/C=C/c2ccccc2Cl)CC1`, 53.9% (inactive); as for `[Cu+2].[Cu+2].[O-]c1ccccc1C=Nc1ccccc1[O-].[O-]c1ccccc1C=Nc1ccccc1[O-]`, -0.95% (inactive).
Consider `CCOC(=O)C(Cc1ccc(N=NN(C)C)cc1)NC(=O)CC1c2ccccc2-c2ccccc21` (stereo not given), for which the growth inhibition is 7.2% (inactive).
Turning to `CC1CCC2(CC1)CC(=O)N(N1CCCCC1)C2=O` (stereo not given), the growth inhibition is 10.8% (inactive).
Consider `COc1cc(C=O)c([N+](=O)[O-])cc1OC`, for which the growth inhibition is -20.7% (inactive).
For the molecule `C=C1C(=O)O[C@H]2[C@H]1CC(=O)/C(C)=C/CC[C@@]1(C)O[C@@H]21`, the growth inhibition is 21.4% (inactive).
Consider `CC(O)CNCc1ccc(N(C)C)cc1` (stereo not given), for which the growth inhibition is 0.4% (inactive).
As for `CCOC(=O)c1c(C)[nH]c(=S)c(C#N)c1-c1cccc2ccccc12`, the figure is 9.45% (inactive); as for `CC1C(C)C1(c1ccccc1)C(C)(C)O` (stereo not given), 1.1% (inactive); as for `CSc1nc2c(c(=O)n1C)N=C(c1ccc(Cl)cc1)CC(c1ccccc1)N2` (stereo not given), 3.25% (inactive).
On to `Cn1c(=O)c2nc3c(=O)n(C)c(=O)n(CC(N)=O)c3nc2n(C)c1=O`, for which the growth inhibition is -5.65% (inactive).
As to `CCCCNC(=O)c1cccc(OC)c1OC`, the growth inhibition was -1.55% (inactive).
For the molecule `Cc1c[n+]([O-])cc(C)c1N=Nc1ccc(N(C)C)cc1`, the growth inhibition is -7.7% (inactive).
Turning to `Nc1ccccc1C(F)(F)F`, the growth inhibition is 5.65% (inactive).
As for `O=C(O)CCS.[Cu+2]`, the figure is -25.3% (inactive); as for `C[n+]1ccccc1C(=O)O`, 28.9% (inactive); as for `O=C1c2ccccc2C(=O)c2c1cc1c(c2O)OCO1`, 13.4% (inactive).
As for `CC(=O)N(c1ccc(F)c(F)c1)c1ccc(F)c(F)c1`, the growth inhibition is -5.55% (inactive).
Take `CC(=O)Nc1cc2c(cc1C=O)OCO2`: the growth inhibition was 9.7% (inactive).
Regarding `CC(NC(=O)C(C)NC(=O)C(N)CCP(C)(=O)O)C(=O)O` (stereo not given), the growth inhibition was -15% (inactive).
For the molecule `CCOC(=O)C(CSC(=O)c1ccccc1)NC(=O)OCc1ccccc1` (stereo not given), the growth inhibition is -3.35% (inactive).
`CCCCCCCCn1nnnc1N`: the growth inhibition is 21% (inactive).
Regarding `N#CC(C#N)=Cn1c(=S)[nH]c2ccc([N+](=O)[O-])cc21`, the growth inhibition was -19.6% (inactive).
Turning to `CCOC(=S)SCCSC`, the growth inhibition is 6.3% (inactive).
As for `CC1=CC(C)(C)NC(=S)N1c1cccc2c(S(=O)(=O)O)cccc12`, the figure is -20.8% (inactive); as for `CCOC(=O)c1nc2ccccc2nc1NCc1ccc(Cl)cc1Cl`, 19% (inactive).
On to `c1ccc2c[n+](CCCC[n+]3ccc4ccccc4c3)ccc2c1`, for which the growth inhibition is 17.1% (inactive).
